In PubChem BioAssay (NCATS):
Results filed as inconclusive are left out. The source made the active and inactive calls. Unless noted, the call rests on the fitted dose curve; in most records, active means well fitted curve in either direction with a large enough effect (not every such curve was filed as active); inconclusive means small, poorly fitted or top-dose-only effect, or another doubt; inactive means flat fitted curve, though single readings scatter.

Key:
[1] = target: Lysosomal acid glucosylceramidase (Homo sapiens) (UniProt P04062); experiment: Glucocerebrosidase-p2 (AID 348; in the data active means potency below about 10 µM; further: potency means the concentration at half of the fitted maximal effect); conditions: purified GBA, blue fluorogenic substrate, 40 min
Outline: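 Compounds titrated from 0.6 nM upwards against 0.2 nM enzyme in pH 5.9 citric acid/KH2PO4, taurocholate, tween-20; blue fluorogenic substrate 80 uM, 40 min room temperature, stopped and read Ex 365/Em 440 for AC50.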

[2] = AP1 Signaling Pathway (AID 357); conditions: ME-180 AP-1-bla reporter, EGF-induced, beta-lactamase ratio, 5 h; at 7.69 µM (top of the series) unless noted;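 further: ME-180 reporter cells stimulated with EGF at its EC50 level; on the % scale 0 is the no-effect control and ±100 the full control effect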
Outline: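 A ratiometric CCF4 readout (405 nm excitation; 460 and 530 nm emission) quantified AP-1-driven beta-lactamase in ME-180 cells after 5 h with compound and EC50 EGF; AC50 values were derived for activators and inhibitors.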

[3] = Stat Signaling Pathway (AID 446); conditions: ME-180 (cervical carcinoma) SIE beta-lactamase reporter, IL-6 stimulated, 5 h; at 7.69 µM (top of the series) unless noted;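 further: ME-180 cervical cancer cells given 40 pM IL-6 alongside compound; SIE-controlled beta-lactamase reporter measured as 460/530 nm FRET emission ratio; on the % scale 0 is the no-effect control and ±100 the full control effect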
Outline: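 IL-6/STAT signaling read in ME-180 cells via an SIE beta-lactamase reporter. Stimulus was 40 pM IL-6 (its AC50) for 5 hrs, so both activation and inhibition register.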

[4] = target: Glucocorticoid receptor (Homo sapiens) (UniProt P04150); experiment: GR-EFC Redistribution (AID 451; calls by dose curve; further: potency means the concentration at half of the fitted maximal effect); conditions: CHO-K1 GR-EFC translocation, beta-gal luminescence, 2 h
Outline: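 Translocation of GR-ED fusion to nuclear EA restores b-gal, read by luminescence after 1 h room-temperature detection. Engineered CHO-K1 biosensor cells, 1,000/well, exposed 2 h at 37 C to titrations up to 46 uM final.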

[5] = target: Mitogen-activated protein kinase 10 (Mus musculus) (UniProt Q61831); experiment: JNK3 AlphaScreen Assay (AID 530); conditions: JNK3 lysate, c-Jun phosphorylation; series mostly up to 57.1 µM;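 further: kinase came from lysate of stimulated human HepG2 cells; signal reports phosphorylation of biotinylated GST-cJun 1-79 at Ser73 with 10 µM ATP; on the % scale 0 is the no-effect control and ±100 the full control effect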
Outline: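 Room-temperature AlphaScreen kinase assay; pre-activated HepG2 lysate as JNK3 source, biotin-GST-cJun(1-79) substrate, 10 uM ATP, compound 15 min preincubation.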

[6] = target: 3',5'-cyclic-AMP phosphodiesterase 4B (Homo sapiens) (UniProt Q07343); experiment: qHTS Assay for Inhibitors of PDE-IV (AID 607; active means well fitted activation curve with a large enough effect in the main read-out, with a control signal flat, not every such curve was filed as active; further: % of control where 0% means no effect); conditions: HEK293 ACTOne CNG channel cells, membrane potential fluorescence; series mostly up to 22.9 µM
Outline: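 Live HEK293 cells with a modified cyclic nucleotide-gated (CNG) channel report intracellular cAMP via membrane-potential dye fluorescence (ex 535/em 590 nm). Endogenous PDE-IV was targeted. Compounds were tested at up to 22.9 uM final; RO 20-1724 100 uM served as control.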

[7] = qHTS Assay for Lipid Storage Modulators (AID 1519; calls by dose curve); conditions: Drosophila S3 cells, BODIPY lipid droplet/cell ratio, laser cytometry, cells loaded with oleic acid; for activity change, negative = inhibition: at 57.5 µM (top of the series)
Outline: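 Cells seeded at 5,000 per well were treated with compounds over a concentration series and loaded with oleic acid (400 uM, as added). Lipid droplet fluorescence (488 nm excitation, 500-530 nm channel) was read by laser-scanning cytometry and normalized to 20 uM Triacsin C.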

[8] = Primary qHTS for small molecule stabilizers of the endoplasmic reticulum resident proteome: Secreted ER Calcium Modulated Protein (SERCaMP) assay (AID 1508630; active means well fitted inhibition curve with a large enough effect; further: on the % scale 0 is the no-effect control and ±100 the full control effect); conditions: SH-SY5Y GLuc-SERCaMP (Gaussia luciferase released on ER calcium loss) secretion, thapsigargin, luminescence; series mostly up to 38.4 µM
Outline: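 GLuc-SERCaMP-expressing SH-SY5Y cells, pretreated 16 h with compound, are challenged with thapsigargin to empty ER calcium stores; after 4 h, coelenterazine is added directly to the medium and luminescence is imaged.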

[9] = measured here: cell count channel max response
[10] = measured here: lipid channel max response

Chain of Lysosomal acid glucosylceramidase (Homo sapiens) (P04062 whole entry, looked up): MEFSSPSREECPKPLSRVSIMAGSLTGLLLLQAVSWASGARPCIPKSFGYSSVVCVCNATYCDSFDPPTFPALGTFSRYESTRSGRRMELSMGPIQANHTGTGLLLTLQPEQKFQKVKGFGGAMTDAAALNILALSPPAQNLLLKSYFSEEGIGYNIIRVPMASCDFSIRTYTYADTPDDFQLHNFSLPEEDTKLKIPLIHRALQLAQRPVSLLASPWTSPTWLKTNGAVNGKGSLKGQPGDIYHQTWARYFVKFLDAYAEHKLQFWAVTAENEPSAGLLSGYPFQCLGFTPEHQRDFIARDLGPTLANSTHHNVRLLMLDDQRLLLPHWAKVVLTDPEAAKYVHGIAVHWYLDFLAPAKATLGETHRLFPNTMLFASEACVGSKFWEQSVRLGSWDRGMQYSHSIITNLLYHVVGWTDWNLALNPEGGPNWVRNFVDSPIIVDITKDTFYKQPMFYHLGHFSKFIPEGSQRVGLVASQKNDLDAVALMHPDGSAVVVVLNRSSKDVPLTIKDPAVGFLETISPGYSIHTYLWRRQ
Chain of 3',5'-cyclic-AMP phosphodiesterase 4B (Homo sapiens) (Q07343 whole entry, looked up): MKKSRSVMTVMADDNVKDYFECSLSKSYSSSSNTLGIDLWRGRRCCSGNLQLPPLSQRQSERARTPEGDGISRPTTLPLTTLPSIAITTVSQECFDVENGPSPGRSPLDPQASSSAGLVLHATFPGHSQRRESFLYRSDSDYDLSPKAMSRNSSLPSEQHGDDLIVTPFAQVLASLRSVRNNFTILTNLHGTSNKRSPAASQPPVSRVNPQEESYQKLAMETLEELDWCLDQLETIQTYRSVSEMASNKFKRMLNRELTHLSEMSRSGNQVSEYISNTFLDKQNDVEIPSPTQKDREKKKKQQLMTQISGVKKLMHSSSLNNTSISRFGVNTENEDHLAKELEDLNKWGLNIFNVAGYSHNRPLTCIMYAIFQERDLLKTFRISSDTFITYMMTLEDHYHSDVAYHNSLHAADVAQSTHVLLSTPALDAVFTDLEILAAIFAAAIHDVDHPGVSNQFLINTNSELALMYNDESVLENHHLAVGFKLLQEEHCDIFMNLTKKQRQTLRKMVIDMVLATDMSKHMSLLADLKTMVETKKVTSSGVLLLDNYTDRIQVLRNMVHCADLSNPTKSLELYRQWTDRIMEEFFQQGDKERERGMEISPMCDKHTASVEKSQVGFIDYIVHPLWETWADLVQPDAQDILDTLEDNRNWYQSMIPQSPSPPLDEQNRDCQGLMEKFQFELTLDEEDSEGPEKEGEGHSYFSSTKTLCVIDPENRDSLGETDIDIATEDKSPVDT
Chain of Glucocorticoid receptor (Homo sapiens) (P04150 whole entry, looked up, the tested form may be a part): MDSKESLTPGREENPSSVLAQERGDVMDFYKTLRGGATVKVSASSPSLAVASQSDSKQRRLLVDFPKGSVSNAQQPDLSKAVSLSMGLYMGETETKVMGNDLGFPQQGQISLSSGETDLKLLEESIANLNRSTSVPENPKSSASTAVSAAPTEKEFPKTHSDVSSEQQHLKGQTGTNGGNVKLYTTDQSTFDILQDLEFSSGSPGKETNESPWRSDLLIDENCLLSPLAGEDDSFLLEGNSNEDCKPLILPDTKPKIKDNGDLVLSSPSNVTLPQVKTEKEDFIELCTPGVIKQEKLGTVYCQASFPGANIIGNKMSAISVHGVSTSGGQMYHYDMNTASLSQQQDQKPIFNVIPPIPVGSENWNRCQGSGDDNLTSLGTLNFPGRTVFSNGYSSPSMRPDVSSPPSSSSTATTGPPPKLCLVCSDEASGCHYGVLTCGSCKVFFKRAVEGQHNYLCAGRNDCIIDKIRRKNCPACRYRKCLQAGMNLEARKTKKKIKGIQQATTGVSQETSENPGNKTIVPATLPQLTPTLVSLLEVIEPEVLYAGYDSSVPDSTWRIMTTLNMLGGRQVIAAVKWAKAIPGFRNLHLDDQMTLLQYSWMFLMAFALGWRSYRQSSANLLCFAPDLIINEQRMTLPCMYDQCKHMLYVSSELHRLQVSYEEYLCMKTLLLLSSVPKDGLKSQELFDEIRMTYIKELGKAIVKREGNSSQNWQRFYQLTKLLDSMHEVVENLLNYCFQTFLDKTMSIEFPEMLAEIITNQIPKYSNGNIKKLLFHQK

N#Cc1ccc(CN2CCC3(CC2)CCN(C(=O)c2cccc(F)c2)CC3)cc1
7.59%: max response [7, 9]
inactive: Potency [1] > 11.4 µM | activity change, negative = inhibition [2] 3.84% | activity, negative = inhibition [3] 8.5% | Potency [4] > 46 µM | Potency [5] | Potency [6] | activity change, negative = inhibition [7] 1.66% | outcome [8]
9.63%: max response [7, 10]

COCC(=O)N1CCC2(CCCN(C(c3ccccc3)c3ccccc3)C2)CC1
inactive: Potency [1] > 11.4 µM | activity change, negative = inhibition [2] -6.37% | activity, negative = inhibition [3] 16.7% | Potency [4] > 46 µM | Potency [5] | Potency [6] | activity change, negative = inhibition [7] -0.272% | outcome [8]
15.7%: max response [7, 9]
20.6%: max response [7, 10]

O=C(c1cc(C(F)(F)F)cc(C(F)(F)F)c1)N1CCC2(CCCN(Cc3ccccc3)C2)CC1
4.9%: max response [7, 9]
5.21%: max response [7, 10]
inactive: Potency [1] > 11.4 µM | activity change, negative = inhibition [2] 15.8% | activity, negative = inhibition [3] -0.518% | Potency [4] > 46 µM | Potency [5] | Potency [6] | activity change, negative = inhibition [7] -0.673% | outcome [8]

N#Cc1ccc(CN2CC3(CCN(C(=O)c4ccco4)CC3)C2)cc1
23.7%: max response [7, 10]
18.6%: max response [7, 9]
inactive: Potency [1] > 11.4 µM | activity change, negative = inhibition [2] -7.09% | activity, negative = inhibition [3] 4.26% | Potency [4] > 46 µM | Potency [5] | Potency [6] | activity change, negative = inhibition [7] 4.77% | outcome [8]

O=C(c1cnccn1)N1CCC2(CCN(Cc3ccccc3)CC2)CC1
7.12%: max response [7, 9]
inactive: Potency [1] > 11.4 µM | activity change, negative = inhibition [2] 12.5% | activity, negative = inhibition [3] -1.26% | Potency [4] > 46 µM | Potency [5] | Potency [6] | activity change, negative = inhibition [7] 2.37% | outcome [8]
14.3%: max response [7, 10]

Cc1noc(C)c1C(=O)N1CCC[C@@]2(CCN(C(c3ccccc3)c3ccccc3)C2)C1
12.4%: max response [7, 9]
inactive: Potency [1] > 11.4 µM | activity change, negative = inhibition [2] -7.96% | activity, negative = inhibition [3] -6.89% | Potency [4] > 46 µM | Potency [5] | Potency [6] | activity change, negative = inhibition [7] 2.35% | outcome [8]
16.6%: max response [7, 10]

COc1ccc(C(=O)N2CCC3(CCCN(Cc4ccc(C#N)cc4)C3)CC2)cc1
-1.58%: max response [7, 9]
inactive: Potency [1] > 11.4 µM | activity change, negative = inhibition [2] 16.7% | activity, negative = inhibition [3] 2.1% | Potency [4] > 46 µM | Potency [5] | Potency [6] | activity change, negative = inhibition [7] -2.89% | outcome [8]
-2.86%: max response [7, 10]

O=C(c1cnccn1)N1CCC2(CCN(Cc3cc(C(F)(F)F)cc(C(F)(F)F)c3)CC2)CC1
inactive: Potency [1] > 11.4 µM | activity change, negative = inhibition [2] 6.25% | activity, negative = inhibition [3] -5.04% | Potency [4] > 46 µM | Potency [5] | Potency [6] | activity change, negative = inhibition [7] 2.5% | outcome [8]
15.1%: max response [7, 10]
13.6%: max response [7, 9]

COc1ccccc1CN1CCC2(CC1)CCN(C(=O)c1ccncc1)CC2
-17.2%: max response [7, 10]
-18.4%: max response [7, 9]
inactive: Potency [1] > 11.4 µM | activity change, negative = inhibition [2] -13% | activity, negative = inhibition [3] 5.76% | Potency [4] > 46 µM | Potency [5] | Potency [6] | activity change, negative = inhibition [7] -0.0628% | outcome [8]

COC(=O)N1CCC2(CCN(Cc3ccc(C#N)cc3)CC2)CC1
5.74%: max response [7, 9]
14.3%: max response [7, 10]
inactive: Potency [1] > 11.4 µM | activity change, negative = inhibition [2] -12.5% | activity, negative = inhibition [3] 21.3% | Potency [4] > 46 µM | Potency [5] | Potency [6] | activity change, negative = inhibition [7] 6.51% | outcome [8]

O=C(c1ccncc1)N1CCC2(CC1)CN(c1ccncc1)C2
-20.1%: max response [7, 9]
-17.6%: max response [7, 10]
inactive: Potency [1] > 11.4 µM | activity change, negative = inhibition [2] 6.26% | activity, negative = inhibition [3] 1.34% | Potency [4] > 46 µM | Potency [5] | Potency [6] | activity change, negative = inhibition [7] 1.59% | outcome [8]

O=C(c1ccncc1)N1CCC2(CCCN(c3ccncc3)C2)CC1
-10.7%: max response [7, 9]
inactive: Potency [1] > 11.4 µM | activity change, negative = inhibition [2] -3.65% | activity, negative = inhibition [3] -4.53% | Potency [4] > 46 µM | Potency [5] | Potency [6] | activity change, negative = inhibition [7] 0.736% | outcome [8]
-8.67%: max response [7, 10]

O=C(c1cc(C(F)(F)F)cc(C(F)(F)F)c1)N1CCC2(CCN(Cc3ccncc3)CC2)CC1
7.35%: max response [7, 9]
10.5%: max response [7, 10]
inactive: Potency [1] > 11.4 µM | activity change, negative = inhibition [2] -22.8% | activity, negative = inhibition [3] 6.58% | Potency [4] > 46 µM | Potency [5] | Potency [6] | activity change, negative = inhibition [7] 3.65% | outcome [8]

O=C(c1cnccn1)N1CCC2(CC1)CN(c1ncccn1)C2
inactive: Potency [1] > 11.4 µM | activity change, negative = inhibition [2] -12.2% | activity, negative = inhibition [3] 21.6% | Potency [4] > 46 µM | Potency [5] | Potency [6] | activity change, negative = inhibition [7] 6.01% | outcome [8]
6.2%: max response [7, 9]
15.3%: max response [7, 10]

CC(C)CN1CC2(CCN(C(=O)c3ccco3)CC2)C1
inactive: Potency [1] > 11.4 µM | activity change, negative = inhibition [2] 6.73% | activity, negative = inhibition [3] -3.41% | Potency [4] > 46 µM | Potency [5] | Potency [6] | activity change, negative = inhibition [7] -2.08% | outcome [8]
7.7%: max response [7, 10]
8.53%: max response [7, 9]

O=C(c1cc(C(F)(F)F)cc(C(F)(F)F)c1)N1CCC2(CCCN(c3ccccc3)C2)CC1
-14.9%: max response [7, 10]
1.58%: max response [7, 9]
inactive: Potency [1] > 11.4 µM | activity change, negative = inhibition [2] 22.8% | activity, negative = inhibition [3] 2.12% | Potency [4] > 46 µM | Potency [5] | Potency [6] | activity change, negative = inhibition [7] -18.4% | outcome [8]
